# From publication PMC5540273 (PLoS ONE, 2017)
# Where “and” joins values, the source holds several entries; their conditions need not be identical. Equal values may be shown once. Read-outs that look alike come from different tables or passages of the source.
# Key:
# DAPK2 = details: n = 1
# DAPK3 = details: n = 1
# DCAMKL1 = system: T1, DCAMKL1; details: n = 1
# T1 construct: gene DCLK1
# DCAMKL2 = system: T2, DCAMKL2; details: concentration: 1 μM, replicates: in singlicate; n = 1
# T2 construct: gene DCLK2
# DCAMKL3 = system: T3, DCAMKL3; details: n = 1
# T3 construct: gene DCLK3
# DDR1 = details: n = 1
# DDR2 = details: concentration: 1 μM, replicates: in singlicate; n = 1
# DLK = system: T4, DLK; details: n = 1
# T4 construct: gene MAP3K12
# DMPK2 = system: T5, DMPK2; details: n = 1
# T5 construct: gene CDC42BPG
# DMPK = details: concentration: 1 μM, replicates: in singlicate; n = 1
# DRAK1 = system: T6, DRAK1; details: n = 1
# T6 construct: gene STK17A
# DRAK2 = system: T7, DRAK2; details: n = 1
# T7 construct: gene STK17B
# DYRK1A = details: n = 1
# DYRK1B = details: n = 1
# DYRK2 = details: n = 1
# EGFR = details: n = 1
# EIF2AK1 = details: concentration: 1 μM, replicates: in singlicate; n = 1
# EPHA1 = details: n = 1
# EPHA2 = details: n = 1
# EPHA3 = details: concentration: 1 μM, replicates: in singlicate; n = 1
# [1] = concentration: 1 μM, replicates: in singlicate
# [2] = concentration: 1 μM,replicates: in singlicate, 1 µM
# 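Also: KINOMEscan kinase panel screen.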
smiles,measurement,setting,value
Cc1cc(NCC(c2ccccc2)c2ccccc2)nc(NCc2ccc(C(F)(F)F)cc2)n1 [GW497681],%Inh,DAPK2; [1],0%
same,%Inh,DAPK3; [1],0%
same,%Inh,DCAMKL1; [1],0%
same,%Inh,DCAMKL2,11%
same,%Inh,DCAMKL3; [1],0%
same,%Inh,DDR1; [1],0%
same,%Inh,DDR2,20%
same,%Inh,DLK; [1],39%
same,%Inh,DMPK2; [1],1%
same,%Inh,DMPK,0%
same,%Inh,DRAK1; [1],0%
same,%Inh,DRAK2; [1],0%
same,%Inh,DYRK1A; [1],0%
same,%Inh,DYRK1B; [1],0%
same,%Inh,DYRK2; [1],3%
same,%Inh,EGFR; [1],10%
same,%Inh,EIF2AK1,0%
same,%Inh,EPHA1; [1],0%
same,%Inh,EPHA2; [1],3%
same,%Inh,EPHA3,0%
CCCc1ccc(S(=O)(=O)NC2CCN(c3ccnc(Nc4ccc(F)cc4)n3)C2)cc1 (stereo not shown) [GSK1379715],%Inh,DAPK2; [1],0%
same,%Inh,DAPK3; [1],7%
same,%Inh,DCAMKL1; [1],10%
same,%Inh,DCAMKL2,0%
same,%Inh,DCAMKL3; [1],0%
same,%Inh,DDR1; [1],0%
same,%Inh,DDR2,7%
same,%Inh,DLK; [1],0%
same,%Inh,DMPK2; [1],0%
same,%Inh,DMPK,0%
same,%Inh,DRAK1; [1],0%
same,%Inh,DRAK2; [1],0%
same,%Inh,DYRK1A; [1],23%
same,%Inh,DYRK1B; [1],0%
same,%Inh,DYRK2; [1],0%
same,%Inh,EGFR; [1],0%
same,%Inh,EIF2AK1,12%
same,%Inh,EPHA1; [1],8%
same,%Inh,EPHA2; [1],12%
same,%Inh,EPHA3,0%
CC1=C(C(=O)Nc2cc3cn[nH]c3cc2F)C(c2ccc(C(F)(F)F)cc2)CC(=O)N1 (stereo not shown) [GSK429286],%Inh,DAPK2; [1],0%
same,%Inh,DAPK3; [1],24%
same,%Inh,DCAMKL1; [1],4%
same,%Inh,DCAMKL2,7%
same,%Inh,DCAMKL3; [1],39%
same,%Inh,DDR1; [1],3%
same,%Inh,DDR2,0%
same,%Inh,DLK; [1],0%
same,%Inh,DMPK2; [1],0%
same,%Inh,DMPK,0%
same,%Inh,DRAK1; [1],0%
same,%Inh,DRAK2; [1],12%
same,%Inh,DYRK1A; [1],21%
same,%Inh,DYRK1B; [1],0%
same,%Inh,DYRK2; [1],0%
same,%Inh,EGFR; [1],33%
same,%Inh,EIF2AK1,0%
same,%Inh,EPHA1; [1],22%
same,%Inh,EPHA2; [1],14%
same,%Inh,EPHA3,0%
Cl.O=C(Nc1cccc(-c2nn3ncccc3c2-c2ccnc(Nc3cccnc3)n2)c1)c1c(F)cccc1F [GSK312879],%Inh,DAPK2; [1],27%
same,%Inh,DAPK3; [1],6%
same,%Inh,DCAMKL1; [1],12%
same,%Inh,DCAMKL2,0%
same,%Inh,DCAMKL3; [1],0%
same,%Inh,DDR1; [1],94.4%
same,%Inh,DDR2,4%
same,%Inh,DLK; [1],14%
same,%Inh,DMPK2; [1],13%
same,%Inh,DMPK,15%
same,%Inh,DRAK1; [1],1%
same,%Inh,DRAK2; [1],0%
same,%Inh,DYRK1A; [1],22%
same,%Inh,DYRK1B; [1],18%
same,%Inh,DYRK2; [1],6%
same,%Inh,EGFR; [1],98.9%
same,%Inh,EIF2AK1,17%
same,%Inh,EPHA1; [1],4%
same,%Inh,EPHA2; [1],0%
same,%Inh,EPHA3,2%
Cc1cccc(-c2nc(Nc3ccncc3)c3ccccc3n2)n1 [GW855857],%Inh,DAPK2; [1],7%
same,%Inh,DAPK3; [1],17%
same,%Inh,DCAMKL1; [1],14%
same,%Inh,DCAMKL2,0%
same,%Inh,DCAMKL3; [1],21%
same,%Inh,DDR1; [1],30%
same,%Inh,DDR2,45%
same,%Inh,DLK; [1],0%
same,%Inh,DMPK2; [1],76%
same,%Inh,DMPK,2%
same,%Inh,DRAK1; [1],2%
same,%Inh,DRAK2; [1],7%
same,%Inh,DYRK1A; [1],0%
same,%Inh,DYRK1B; [1],27%
same,%Inh,DYRK2; [1],0%
same,%Inh,EGFR; [1],6%
same,%Inh,EIF2AK1,0%
same,%Inh,EPHA1; [1],23%
same,%Inh,EPHA2; [1],18%
same,%Inh,EPHA3,0%
Cc1ccc(NC(=O)Nc2cc(C(C)(C)C)nn2-c2ccccc2)cc1 [GSK1014915],%Inh,DAPK2; [1],0%
same,%Inh,DAPK3; [1],18%
same,%Inh,DCAMKL1; [1],2%
same,%Inh,DCAMKL2,25%
same,%Inh,DCAMKL3; [1],5%
same,%Inh,DDR1; [1],90.7%
same,%Inh,DDR2,88%
same,%Inh,DLK; [1],18%
same,%Inh,DMPK2; [1],0%
same,%Inh,DMPK,3%
same,%Inh,DRAK1; [1],0%
same,%Inh,DRAK2; [1],1%
same,%Inh,DYRK1A; [1],33%
same,%Inh,DYRK1B; [1],11%
same,%Inh,DYRK2; [1],3%
same,%Inh,EGFR; [1],38%
same,%Inh,EIF2AK1,0%
same,%Inh,EPHA1; [1],7%
same,%Inh,EPHA2; [1],7%
same,%Inh,EPHA3,0%
COc1ccc(Nc2nccc(-c3cccc(NC(=O)c4cc5cc(F)ccc5[nH]4)c3)n2)cc1 [GSK1229782],%Inh,DAPK2; [1],11%
same,%Inh,DAPK3; [1],6%
same,%Inh,DCAMKL1; [1],4%
same,%Inh,DCAMKL2,0%
same,%Inh,DCAMKL3; [1],4%
same,%Inh,DDR1; [1],0%
same,%Inh,DDR2,39%
same,%Inh,DLK; [1],37%
same,%Inh,DMPK2; [1],13%
same,%Inh,DMPK,25%
same,%Inh,DRAK1; [1],24%
same,%Inh,DRAK2; [1],0%
same,%Inh,DYRK1A; [1],5%
same,%Inh,DYRK1B; [1],25%
same,%Inh,DYRK2; [1],12%
same,%Inh,EGFR; [1],22%
same,%Inh,EIF2AK1,10%
same,%Inh,EPHA1; [1],56%
same,%Inh,EPHA2; [1],9%
same,%Inh,EPHA3,35%
O=C(Nc1n[nH]c2nc(-c3nccs3)c(Br)cc12)C1CCCC1 [SB-742609],%Inh,DAPK2; [1],0%
same,%Inh,DAPK3; [1],5%
same,%Inh,DCAMKL1; [1],9%
same,%Inh,DCAMKL2,16%
same,%Inh,DCAMKL3; [1],0%
same,%Inh,DDR1; [1],0%
same,%Inh,DDR2,11%
same,%Inh,DLK; [1],14%
same,%Inh,DMPK2; [1],0%
same,%Inh,DMPK,0%
same,%Inh,DRAK1; [1],4%
same,%Inh,DRAK2; [1],0%
same,%Inh,DYRK1A; [1],16%
same,%Inh,DYRK1B; [1],15%
same,%Inh,DYRK2; [1],35%
same,%Inh,EGFR; [1],32%
same,%Inh,EIF2AK1,0%
same,%Inh,EPHA1; [1],17%
same,%Inh,EPHA2; [1],9%
same,%Inh,EPHA3,0%
CCn1c(-c2ccccn2)nc2cnccc21 [SB-736398],%Inh,DAPK2; [1],0%
same,%Inh,DAPK3; [1],13%
same,%Inh,DCAMKL1; [1],5%
same,%Inh,DCAMKL2,0%
same,%Inh,DCAMKL3; [1],0%
same,%Inh,DDR1; [1],0%
same,%Inh,DDR2,39%
same,%Inh,DLK; [1],53%
same,%Inh,DMPK2; [1],0%
same,%Inh,DMPK,0%
same,%Inh,DRAK1; [1],5%
same,%Inh,DRAK2; [1],8%
same,%Inh,DYRK1A; [1],19%
same,%Inh,DYRK1B; [1],11%
same,%Inh,DYRK2; [1],0%
same,%Inh,EGFR; [1],15%
same,%Inh,EIF2AK1,0%
same,%Inh,EPHA1; [1],21%
same,%Inh,EPHA2; [1],6%
same,%Inh,EPHA3,0%
Cn1ccc2ncnc(Oc3ccc(NC(=O)Nc4ccccc4)cc3)c21,%Inh,DAPK2; [1],0%
same,%Inh,DAPK3; [1],0%
same,%Inh,DCAMKL1; [1],23%
same,%Inh,DCAMKL2,0%
same,%Inh,DCAMKL3; [1],0%
same,%Inh,DDR1; [1],63%
same,%Inh,DDR2,74%
same,%Inh,DLK; [1],0%
same,%Inh,DMPK2; [1],0%
same,%Inh,DMPK,0%
same,%Inh,DRAK1; [1],0%
same,%Inh,DRAK2; [1],0%
same,%Inh,DYRK1A; [1],6%
same,%Inh,DYRK1B; [1],40%
same,%Inh,DYRK2; [1],0%
same,%Inh,EGFR; [1],3%
same,%Inh,EIF2AK1,22%
same,%Inh,EPHA1; [1],7%
same,%Inh,EPHA2; [1],0%
same,%Inh,EPHA3,0%
CSc1nn2c(=O)cc(N3CCOCC3)nc2n1Cc1cccc(C(F)(F)F)c1C [GSK2363608],%Inh,DAPK2; [2],9% and 0%
same,%Inh,DAPK3; [2],27% and 0%
same,%Inh,DCAMKL1; [2],10% and 0%
same,%Inh,DCAMKL2,0%
same,%Inh,DCAMKL3; [2],34% and 0%
same,%Inh,DDR1; [2],7% and 4%
same,%Inh,DDR2,0%
same,%Inh,DLK; [2],34% and 0%
same,%Inh,DMPK2; [2],24% and 2%
same,%Inh,DMPK,0%
same,%Inh,DRAK1; [2],0% and 17%
same,%Inh,DRAK2; [2],0% and 8%
same,%Inh,DYRK1A; [2],23% and 21%
same,%Inh,DYRK1B; [2],8% and 13%
same,%Inh,DYRK2; [2],16% and 14%
same,%Inh,EGFR; [2],36% and 20%
same,%Inh,EIF2AK1,0%
same,%Inh,EPHA1; [2],28% and 9%
same,%Inh,EPHA2; [2],5% and 0%
same,%Inh,EPHA3,0%
